# Experimental data published in ChEMBL document CHEMBL5308504, “Tm Shift (DSF) assay results for EUbOPEN Chemogenomics Library” (2023).
# Where “and” joins values, the source holds several entries; their conditions need not be identical. Identical values can stand only once.
# How the values were obtained:
# Conditions in all cases: Compound concentration 20.0 uM, Protein concentration 2.0 uM, Result type QC Liability
# [1] = molecular target: Tyrosine-protein kinase ABL1 (Homo sapiens) (UniProt P00519)
# [2] = molecular target: Cyclin-dependent kinase 2 (Homo sapiens) (UniProt P24941)
# [3] = molecular target: Casein kinase I isoform delta (Homo sapiens) (UniProt P48730)
# [4] = molecular target: Glycogen synthase kinase-3 beta (Homo sapiens) (UniProt P49841)
# [5] = molecular target: Mitogen-activated protein kinase 1 (Homo sapiens) (UniProt P28482)
# [6] = molecular target: T1, Aurora kinase A (Homo sapiens) (UniProt O14965)
# T1 sequence (whole entry): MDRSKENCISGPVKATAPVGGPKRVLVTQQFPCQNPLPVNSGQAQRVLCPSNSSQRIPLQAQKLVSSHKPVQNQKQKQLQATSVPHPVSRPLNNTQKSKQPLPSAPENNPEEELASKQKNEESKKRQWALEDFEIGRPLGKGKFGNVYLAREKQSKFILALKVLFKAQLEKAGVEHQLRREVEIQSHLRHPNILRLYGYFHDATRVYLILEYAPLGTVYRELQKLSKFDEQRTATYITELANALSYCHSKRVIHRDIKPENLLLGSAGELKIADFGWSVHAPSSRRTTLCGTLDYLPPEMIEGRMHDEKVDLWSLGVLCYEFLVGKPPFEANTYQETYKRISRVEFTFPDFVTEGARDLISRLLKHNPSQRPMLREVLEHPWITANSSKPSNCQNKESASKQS
# Sequence of Glycogen synthase kinase-3 beta (Homo sapiens) (P49841 whole entry, looked up): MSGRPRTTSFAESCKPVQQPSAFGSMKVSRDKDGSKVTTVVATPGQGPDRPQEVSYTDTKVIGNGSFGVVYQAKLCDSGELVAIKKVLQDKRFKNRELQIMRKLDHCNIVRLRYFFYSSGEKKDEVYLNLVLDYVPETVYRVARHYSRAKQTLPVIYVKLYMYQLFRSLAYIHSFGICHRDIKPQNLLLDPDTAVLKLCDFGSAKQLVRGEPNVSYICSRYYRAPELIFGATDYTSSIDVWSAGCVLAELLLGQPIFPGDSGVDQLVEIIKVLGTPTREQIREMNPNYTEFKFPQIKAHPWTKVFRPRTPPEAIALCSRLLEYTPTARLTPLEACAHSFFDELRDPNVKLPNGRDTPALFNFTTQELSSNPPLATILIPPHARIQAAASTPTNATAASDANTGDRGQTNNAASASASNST
# Sequence of Tyrosine-protein kinase ABL1 (Homo sapiens) (P00519 whole entry): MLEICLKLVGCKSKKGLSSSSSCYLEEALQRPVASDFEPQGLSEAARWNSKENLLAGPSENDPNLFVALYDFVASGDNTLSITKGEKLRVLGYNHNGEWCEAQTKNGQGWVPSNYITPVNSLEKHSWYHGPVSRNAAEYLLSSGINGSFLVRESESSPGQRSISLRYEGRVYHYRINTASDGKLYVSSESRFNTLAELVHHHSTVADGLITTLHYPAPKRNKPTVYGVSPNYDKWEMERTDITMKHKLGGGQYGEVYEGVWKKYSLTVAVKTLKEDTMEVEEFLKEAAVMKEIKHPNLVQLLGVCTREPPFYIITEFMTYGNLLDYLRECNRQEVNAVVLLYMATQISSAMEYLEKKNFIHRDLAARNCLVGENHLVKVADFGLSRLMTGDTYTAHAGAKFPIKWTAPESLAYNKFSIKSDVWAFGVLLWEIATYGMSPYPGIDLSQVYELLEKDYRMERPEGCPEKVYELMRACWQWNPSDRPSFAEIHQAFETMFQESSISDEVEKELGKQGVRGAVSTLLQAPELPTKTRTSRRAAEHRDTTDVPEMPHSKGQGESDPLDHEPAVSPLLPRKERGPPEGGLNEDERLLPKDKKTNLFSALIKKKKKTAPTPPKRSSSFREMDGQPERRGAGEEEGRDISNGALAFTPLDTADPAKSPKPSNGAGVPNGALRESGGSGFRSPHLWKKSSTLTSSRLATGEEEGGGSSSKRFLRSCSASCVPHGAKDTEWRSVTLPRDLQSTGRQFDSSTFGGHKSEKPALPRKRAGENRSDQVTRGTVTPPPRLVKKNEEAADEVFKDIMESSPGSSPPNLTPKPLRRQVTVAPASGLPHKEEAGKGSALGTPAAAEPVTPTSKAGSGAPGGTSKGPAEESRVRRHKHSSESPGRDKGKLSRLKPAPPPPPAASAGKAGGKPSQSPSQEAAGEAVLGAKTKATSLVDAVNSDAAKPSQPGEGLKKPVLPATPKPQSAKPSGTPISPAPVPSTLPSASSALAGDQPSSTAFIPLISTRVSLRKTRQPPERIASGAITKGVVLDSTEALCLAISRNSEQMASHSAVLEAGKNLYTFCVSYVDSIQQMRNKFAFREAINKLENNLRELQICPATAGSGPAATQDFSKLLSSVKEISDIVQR
# Sequence of Casein kinase I isoform delta (Homo sapiens) (P48730 whole entry, looked up, canonical isoform): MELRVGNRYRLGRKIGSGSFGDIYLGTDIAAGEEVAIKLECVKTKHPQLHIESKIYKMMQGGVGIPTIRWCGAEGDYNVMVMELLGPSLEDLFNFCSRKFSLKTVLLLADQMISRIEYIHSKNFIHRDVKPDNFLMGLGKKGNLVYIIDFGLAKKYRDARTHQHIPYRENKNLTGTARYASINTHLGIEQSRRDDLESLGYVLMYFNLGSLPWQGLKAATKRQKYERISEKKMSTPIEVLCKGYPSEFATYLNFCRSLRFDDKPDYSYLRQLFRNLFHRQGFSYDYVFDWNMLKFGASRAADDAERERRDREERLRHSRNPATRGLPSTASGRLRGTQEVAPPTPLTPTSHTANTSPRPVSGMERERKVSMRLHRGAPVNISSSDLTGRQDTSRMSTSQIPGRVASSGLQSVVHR
# Sequence of Mitogen-activated protein kinase 1 (Homo sapiens) (P28482 whole entry): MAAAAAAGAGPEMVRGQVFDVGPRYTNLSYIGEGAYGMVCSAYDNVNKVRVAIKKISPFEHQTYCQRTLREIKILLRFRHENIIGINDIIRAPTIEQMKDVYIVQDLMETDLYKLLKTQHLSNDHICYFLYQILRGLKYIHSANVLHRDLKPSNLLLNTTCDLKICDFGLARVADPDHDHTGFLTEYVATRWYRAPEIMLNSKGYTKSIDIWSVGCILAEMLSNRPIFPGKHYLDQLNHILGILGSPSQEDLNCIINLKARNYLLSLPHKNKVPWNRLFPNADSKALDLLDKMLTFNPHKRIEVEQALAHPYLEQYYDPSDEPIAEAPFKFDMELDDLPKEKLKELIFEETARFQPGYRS
SMILES,ΔTm [1],ΔTm [2],ΔTm [3],ΔTm [4],ΔTm [5],ΔTm [6]
COc1cc(-c2cn(C)c(=O)c3cnccc23)cc(OC)c1CN(C)C,0.24 °C,0.43 °C,0.32 °C,0.06 °C,0.23 °C,0.56 °C
CC(C)(C)c1cc(NC(=O)c2csc(Nc3ccc(Cl)cc3)n2)no1,-0.19 °C,0.91 °C,1.05 °C,-2.8 °C,-3.27 °C,1.67 °C
COc1ncc(-c2cc(-c3ncc(CN4C[C@@H](C)O[C@@H](C)C4)o3)c3cn[nH]c3c2)cc1NS(C)(=O)=O,0.42 °C,0.2 °C,0.38 °C,-0.36 °C,0.18 °C,1.26 °C
CS(C)(=O)=Nc1ccc(-c2ccc(-c3nc4[nH]c(O[C@@H]5CO[C@H]6[C@@H]5OC[C@H]6O)nc4cc3Cl)cc2)cc1,1.8 °C,0.06 °C,0.3 °C,-0.22 °C,0.83 °C,0.34 °C
CCOC(=O)C1Cc2ccccc2CN1C(=O)c1ccc(SC)s1 (stereo unspecified),0.02 °C,0.34 °C,0.34 °C,-1.03 °C,0 °C,-1.2 °C
O=C(O)Cc1ccc(CCNS(=O)(=O)c2ccc(Cl)cc2)cc1,0.25 °C,0.43 °C,0.01 °C,0.95 °C,-0.52 °C,-0.24 °C
COc1cccc(CNc2ccc(S(=O)(=O)Nc3nc4ccccc4s3)cc2)c1O,0.16 °C,0.93 °C,0.86 °C,0.88 °C,-0.57 °C,1.13 °C
Cc1cc(CN(CC(=O)Nc2ccc(Cl)cc2Cl)C2CCCCC2)ccc1OCC(=O)O,-1.67 °C,-2.21 °C,-0.47 °C,-3.13 °C,-1.06 °C,-2 °C
CC1(C)C[C@@H]1C(=O)N/C(=C\CCCCSC[C@H](N)C(=O)O)C(=O)O,0.34 °C,0.8 °C,-0.09 °C,0.21 °C,-0.39 °C,-0.41 °C
COc1cc(-c2cc3ncccc3c(O[C@@H](C)[C@H]3CNC(=O)C3)n2)cc(OC)c1OC,0.48 °C,0.19 °C,1.43 °C,-0.57 °C,0.06 °C,2.08 °C
COc1cc(C(N)=O)ccc1Nc1ncc2c(n1)N(CCC(C)C)[C@H](C)C(=O)N2C,1.42 °C,-0.37 °C,0.51 °C,0.01 °C,-6.61 °C,-0.69 °C
CC[C@@H](CO)Nc1nc(Nc2cccc(NC(=O)C(C)(C)C)c2)ncc1F,1.74 °C,1.9 °C,0.38 °C,3.34 °C,0.54 °C,9.07 °C
CCc1ccccc1C(=O)Nc1n[nH]c2c(C)c(F)c(C3C(C#N)=C(C)N(C)C(C)=C3C#N)cc12,0.41 °C,1.35 °C,0.67 °C,8.17 °C,0.38 °C,5.56 °C
CCCS(=O)(=O)Nc1ccc(F)c(Nc2ncnc3cnc(-n4cnc(C)c4)nc23)c1F,1.19 °C,1.1 °C,0.17 °C,0.89 °C,0.39 °C,-0.24 °C
CC(=O)Nc1nc(C)c(S(=O)(=O)Nc2ccc(C(O)(C(F)(F)F)C(F)(F)F)cc2)s1,0.65 °C,0.74 °C,0.36 °C,0.5 °C,0.18 °C,1.27 °C
C[C@H](NC(=O)c1cc(Cl)ccc1Oc1ccc(F)cc1)c1ccc(C(=O)O)cc1,-0.11 °C,0.27 °C,-2.45 °C,0.51 °C,0.18 °C,-0.14 °C
Cn1cc(-c2ccc(N(C(=O)NCc3ccccc3)[C@H]3CC[C@H](Nc4ccc(C#N)cn4)CC3)cc2)ccc1=O,0.13 °C,0.7 °C,0.29 °C,0.01 °C,-0.4 °C,-0.15 °C
CC(=O)N1CCN([C@H]2CCC[C@@H](NC(=O)c3cc4c(F)ccc(C)c4[nH]3)C2)CC1,0.29 °C,0.89 °C,0.05 °C,-0.56 °C,0.42 °C,-0.61 °C

SMILES,ΔTm [1],ΔTm [2],ΔTm [3],ΔTm [4],ΔTm [5],ΔTm [6]
C[C@H](CCC(=O)O)[C@H]1CC[C@H]2[C@@H]3[C@H](O)C[C@@H]4C[C@H](O)CC[C@]4(C)[C@H]3C[C@H](O)[C@]12C,0.17 °C,0.08 °C,0.33 °C,-0.66 °C,0.4 °C,-1.53 °C
C[C@@H]1C[C@H](C)CN(c2ncc(Cl)c(Nc3ccc4c(c3)cc(OC(C)(C)C(=O)O)c(=O)n4C)n2)C1,-0.58 °C,0.18 °C,-0.08 °C,-1.47 °C,0.14 °C,0.18 °C
CNC(=O)COc1cc2cc(Nc3nc(N4C[C@H](C)C[C@H](C)C4)ncc3Cl)ccc2n(C)c1=O,-0.28 °C,0.46 °C,0.11 °C,-0.11 °C,0.15 °C,0.07 °C
CCS(=O)(=O)c1cc2cc(C[C@](O)(CC(C)(C)c3ccc(F)cc3C(N)=O)C(F)(F)F)[nH]c2cn1,0.15 °C,0.5 °C,0.37 °C,-0.73 °C,0.36 °C,0.03 °C
Cc1cc(SCc2sc(-c3ccc(C(F)(F)F)cc3)nc2C)ccc1OCC(=O)O,0 °C,0.3 °C,1.18 °C,-1.11 °C,0.57 °C,-2.58 °C
O=C(O)c1ccc(OCCCc2ccc(OCCCCOC3CCCCC3)cc2)c(C(=O)NC2CCCC(C(=O)O)C2)c1 (stereo unspecified),-0.97 °C,-0.34 °C,0.18 °C,-0.84 °C,-0.39 °C,-1.1 °C
CNC(=O)COc1cc2cc(Nc3nc(N4CCC(C(=O)N(C)C)CC4)ncc3Cl)cc(OC)c2n(C)c1=O,-0.18 °C,-0.4 °C,0.17 °C,-0.71 °C,0.01 °C,-0.26 °C
CSc1ccc(C(=O)/C=C/c2cc(C)c(OC(C)(C)C(=O)O)c(C)c2)cc1,1.1 °C,0.59 °C,0.61 °C,0.69 °C,0.07 °C,4.96 °C
CN(C)c1ncc2cc(-c3ccc(-c4ncccc4F)cc3Cl)c(=O)n(C[C@H]3OC[C@H](N)CO3)c2n1,-0.17 °C,0.29 °C,0.68 °C,-0.87 °C,-0.05 °C,-1.8 °C
Cc1ncsc1-c1ccc(CNC(=O)[C@@H]2C[C@@H](O)CN2C(=O)[C@@H](NC(=O)CCCCNC(=O)c2ccc(-c3ccc(N4CCN(C)CC4)c(NC(=O)c4c[nH]c(=O)cc4C(F)(F)F)c3)cc2)C(C)(C)C)cc1,-3.44 °C,1.06 °C,0.88 °C,-0.58 °C,-2.62 °C,0.62 °C
COc1cc(-c2cncc(-c3cnn(C4CCNCC4)c3)c2)cc(OC)c1OC,4.87 °C,0.28 °C,0.76 °C,-0.71 °C,0.5 °C,-0.25 °C
N#Cc1ccc(C#CC[C@@H](C#N)NC(=O)[C@@H]2CCCCN2)cc1F,-0.78 °C,0.23 °C,0.14 °C,-0.69 °C,0.24 °C,-0.05 °C
CN1C(=O)Cc2ccc(-c3ccc(C[C@@H](C#N)NC(=O)[C@H]4N[C@@H]5CC[C@H]4C5)c(F)c3)cc21,0.24 °C,0.52 °C,0.41 °C,0.41 °C,0.5 °C,0.8 °C
C[C@@H]1COCCN1c1cc(=O)n2c(n1)N(Cc1cncc(Cl)c1)[C@H](C(F)(F)F)CC2,0.53 °C,0.54 °C,0.16 °C,0.4 °C,0.34 °C,-0.23 °C
CC(=O)c1c(C)c2cnc(Nc3ccc(N4CCN(CCCCNC(=O)COc5cccc6c5C(=O)N(C5CCC(=O)NC5=O)C6=O)CC4)cn3)nc2n(C2CCCC2)c1=O (stereo unspecified),0.12 °C,0.59 °C,0.26 °C,0.7 °C,0.16 °C,-0.33 °C
CCS(=O)(=O)c1cc2cc(C[C@@](O)(CC(C)(C)c3ccc(F)cc3C(N)=O)C(F)(F)F)[nH]c2cn1,-0.47 °C and 0.04 °C,0.64 °C and 0.86 °C,0.37 °C and 0.15 °C,-0.42 °C and -0.19 °C,-0.08 °C and 0.35 °C,-0.24 °C and 0.19 °C
CN[C@@H](C)C(=O)N[C@H](C(=O)N1CCC[C@H]1C(=O)N[C@H]1c2ccccc2C[C@H]1OCC#CC#CCO[C@@H]1Cc2ccccc2[C@@H]1NC(=O)[C@@H]1CCCN1C(=O)[C@@H](NC(=O)[C@H](C)NC)C1CCCCC1)C1CCCCC1,0.18 °C,-0.48 °C,0.49 °C,-1.17 °C,0.11 °C,-1.88 °C
COc1cc(N[C@@H]2CCCC[C@]2(O)C(F)(F)F)ccc1F,0.29 °C,0.72 °C,0.65 °C,-0.31 °C,0.4 °C,-1.49 °C
